Data on four compounds can be found in PubChem BioAssay.

Test [1] can be described thus: Wnt pathway potentiators raising nuclear beta-catenin – imaging, WNT3A-conditioned medium, mouse C2C12, NPC library, primary screen (AID 1117326; in the data active = nuclear beta-catenin stimulation mostly above about 4.2%, no sharp cut-off; inactive = mostly below about 10%; also: reference of the scale not given here). The note with it: stronger effect = higher value.
Test [2] in a line: stimulators of insulin release from INS-1E, primary screen, cell-based, 5 mM glucose, NPC library (AID 1117329;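 active = compound raises insulin release from rat beta cells at 5 mM glucose, no numeric limit stated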; also: reference of the scale not given here). The note with it: rat INS-1E insulin secretion, at 10 µM, stronger effect = higher value.
A short description of test [3]: growth inhibition of GSK3B-pretreated HCT116 cells – cell-based, CellTiter-Glo, 0.2 to 20 µM (AID 1117336;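 active = compounds lowering colon cancer cell viability after pretreatment blocking the GSK3B kinase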). The note with it: HCT116 viability after GSK3B inhibitor, at 20 µM, stronger effect = higher value.
A short description of test [4]: inhibition of endothelial tube formation, primary screen, imaging, VEGF stimulated, CD31 staining, tube area, NPC library (AID 1117340;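 active = compound that reduces growth-factor-driven endothelial tube area in a mixed cell culture, no cutoff stated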). Conditions: VEGF-stimulated ADSC/ECFC co-culture, at 10 µM, stronger effect = higher value.
A short description of test [5]: GLP1 release stimulators, primary, NCI-H716, NPC library (AID 1117341;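 active = compound raises GLP1 secretion from the human gut endocrine cells, with no numeric limit stated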; also: reference of the scale not given here). Conditions: NCI-H716 cells, at 10 µM, stronger effect = higher value.
A short description of test [6]: HCT116 colon cancer cell growth inhibition, primary screen, CellTiter-Glo luminescence, NPC library (AID 1117342;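 active = compounds that lower survival of HCT116 colon cancer cells in the luminescence readout, no numeric limit stated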). Conditions: at 20 µM (top of the series).
Test [7] can be described thus: reduced SW480 viability measured with CellTiter-Glo, NPC library, primary (AID 1117343;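 active = compounds that lower viability of the colon cancer cells in the luminescence readout, with no numeric limit stated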). Conditions: CellTiter-Glo luminescence; at 20 µM (top of the series) unless noted.
The nature of test [8]: NPC library primary testing for decreased DLD-1 cell viability via CellTiter-Glo (AID 1117346;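 active = compounds that lower survival of DLD-1 colon cancer cells in the luminescence readout, no cutoff given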). Conditions: DLD-1 viability, CellTiter-Glo luminescence; at 20 µM (top of the series).
Test [9] deals with Aerobactin synthetase IucA (Klebsiella pneumoniae). Kind of test: inhibition of K. pneumoniae IucA enzyme – biochemical, Tocris library, absorbance (AID 1345561; call rule not given here;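 also: 100% = enzyme without compound and 0% = no enzyme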). Conditions: purified IucA enzyme assay, absorbance (OD) read-out; stronger effect = lower value;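 tested at 8 µM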.
A short description of test [10]: viability loss with induced miR-34 in A549 – imaging, A549 dox-inducible miR-34, nuclei and caspase counts, primary screen (AID 1347080). The note with it: A549 miR-34 inducible, Hoechst nuclei count, 48 h.
The nature of test [11]: galactose survival enhancers in mitochondrial complex I cybrids – cell-based, galactose medium, ATP luminescence, primary screen (AID 1645843;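 active = z-score of at least 1.8 in each of two replicates, scored against plate mean and spread of sample wells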;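 also: positive z means more ATP and so rescue of galactose-driven cybrid death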). The note with it: complex I mutant cybrid cells, 72 h, stronger effect = higher value.
Test [12] can be described thus: P. berghei load reduction in hepatocytes – cell-based, HepG2, luciferase luminescence, HepG2 viability, primary screen (AID 624349; in the data active = parasite load remaining mostly below about 12%, no sharp cut-off; inactive = mostly above about 10%;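 also: 100% = mean of DMSO negative control wells on the same plate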). Conditions: P. berghei liver stage in HepG2, luciferase luminescence, concentration not given here; parasite load remaining: stronger effect = lower value; viability: measured here: HepG2 viability without parasites.
Test [13] in a line: viability loss in pontine glioma line – cell-based, SU-DIPG-XVII, MIPE5.0, CellTiter-Glo, qHTS, dose response (AID 1347060; cut-off not given, nearly all actives have AC50 up to about 26 µM;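 as to AC50: cells exposed to compound for 48 hours before viability readout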). Conditions: CellTiter-Glo ATP luminescence.
Test [14] is described as follows: viability loss in pontine glioma line – cell-based, SU-DIPG-XIII, MIPE4.0, CellTiter-Glo, qHTS, dose response (AID 1347061; cut-off not given, nearly all actives have AC50 up to about 37 µM;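 also: cells exposed to compound for 48 hours before readout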). Conditions: CellTiter-Glo ATP luminescence.
A short description of test [15]: viability loss in pontine glioma line – cell-based, SU-DIPG-IV, MIPE4.0, CellTiter-Glo, qHTS, dose response (AID 1347063; cut-off not given, nearly all actives have AC50 up to about 30 µM;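 also: compound exposure lasted 48 hours before the viability readout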). Conditions: CellTiter-Glo ATP luminescence.
The nature of test [16]: growth inhibition of DIPG cells – cell-based, MIPE5.0 library, qHTS (AID 1347068; cut-off not given, nearly all actives have IC50 up to about 30 µM;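 as to IC50: cells exposed to compound for 48 hours before viability readout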). The note with it: SU-DIPG-XXV viability.
The nature of test [17]: MELAS cybrid and Rieske KO viability enhancers – cell-based, MELAS cybrids, Rieske KO mouse fibroblasts, CellTiter-Glo, primary screen (AID 1508586;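 active = mean z-score across replicates of 1.96 or higher in either the MELAS or the Rieske mutant cell line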;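 also: z relative to plate mean and SD of compound and empty wells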). The note with it: low glucose.
The mark [18] stands for this setting: stronger effect = lower value, cell number ratio, induced over uninduced.
[19] abbreviates: measured here: relative caspase fold change +Dox/-Dox.
The mark [20] stands for this setting: measured here: total cells with miR-34 induction, stronger effect = lower value.
Setting [21] is: measured here: total cells without miR-34 induction.
[22] abbreviates: MELAS cybrid survival, CellTiter-Glo 48 h, stronger effect = higher value.
Setting [23] is: Rieske KO mouse fibroblast survival, CellTiter-Glo 72 h.

“And” between values parts separate entries of the source, which are not always exact repeats. Equal values may be shown once. Inconclusive results are not listed. The source made the active and inactive calls.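 The calls were made as follows, unless noted: active = compounds whose cell count with miR-34 switched on is under 0.7 times the count with it off; inactive = the rest.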

For the compound `CC1(COc2ccc(CC3SC(=O)NC3=O)cc2)CCCCC1` (stereo unspecified), the nuclear beta-catenin stimulation in test [1] (at 10 µM) is 2.4% (inactive); in [1] (stimulation, at 2 µM) it was 1.5%. Also, the insulin secretion stimulation in test [2] was 1.9% (inactive). In addition, in test [3], the viability decrease is 99% (active). Moreover, the tube area decrease in test [4] was 14% (inactive). For the same compound, the GLP1 secretion stimulation in [5] is 6.6% (inactive). For the same compound, in test [6], the inhibition of viability is 101% (active). Also, the viability decrease (inhibition) in test [7] is 146% (active); in [8] it was 105% (active). Further, the remaining activity in [9] was 110% (inactive). Besides, the fold change in [10] (setting [18]) was 0.913 (inactive) and 1.03 (inactive) and 0.948 (inactive); in test [10] (setting [19]), 1.87 and 1.11 and 0.669. The cell count in [10] (setting [20]) is 5590 and 5930 and 7780; in test [10] (setting [21]), 6130 and 5780 and 8200. The z-score in test [11] is -0.49 (inactive).
`COc1cc2c(cc1OC)[C@@H]1CC(=O)[C@@H](CC(C)C)CN1CC2`: the nuclear beta-catenin stimulation is 0.6% (inactive) in test [1] (at 10 µM) and 0.1% in test [1] (stimulation, at 2 µM). The insulin secretion stimulation in test [2] is -1.9% (inactive). Also, the viability decrease in test [3] was -9.4% (inactive). Besides, in test [4], the tube area decrease was -10% (inactive). The GLP1 secretion stimulation in test [5] was -2.7% (inactive). Further, the inhibition of viability in test [6] is 21.4% (inactive). Also, the viability decrease (inhibition) was 2.6% (inactive) in test [7] and 5.2% (inactive) in test [8]. Moreover, in [9], the remaining activity was 81.5% (inactive). For the same compound, the fold change in test [10] (setting [18]) is 0.993 (inactive); in test [10] (setting [19]), 1.02. The cell count in [10] (setting [20]) was determined as 8740; in test [10] (setting [21]) it was 8800. For the same compound, in [11], the z-score was 0.105 (inactive).
`COC(=O)C1=C(C)NC(C)=C(C(=O)OCCCN2CCC(c3ccccc3)(c3ccccc3)CC2)C1c1cccc([N+](=O)[O-])c1` (stereo unspecified): the parasite load remaining in [12] is 29% (inactive). The same compound registered a viability in [12] of 90.5%. Also, the nuclear beta-catenin stimulation in test [1] (at 10 µM) is -0.8% (inactive); in [1] (stimulation, at 2 µM), 9.4%. Further, the insulin secretion stimulation in test [2] is -1.1% (inactive). The viability decrease in [3] was 110% (active). Also, in test [4], the tube area decrease is 109% (active). The GLP1 secretion stimulation in test [5] is -3.2% (inactive). Moreover, in test [6], the inhibition of viability was 112% (active). Moreover, the viability decrease (inhibition) was 134% (active) in test [7] and 101% (active) in test [8]. For the same compound, the AC50 in test [13] is 10.5 µM (active). The compound was classed as inactive in test [14] and in [15]. Also, the IC50 in [16] was 7.42 µM (active). Besides, the fold change in test [10] (setting [18]) was 1.31 (inactive) and 0.96 (inactive); in [10] (setting [19]), 0.733 and 0.821. In addition, the cell count in test [10] (setting [20]) is 498 and 6520; in test [10] (setting [21]), 380 and 6800. Besides, the z-score in test [17] (setting [22]) is -1.1 (inactive); in [17] (setting [23]), -0.158; in test [11], -2.25 (inactive).
Turning to `CN1CCCN=C1/C=C/c1cccs1`, in [12], the parasite load remaining was 31.2% (inactive) and 87.7% (inactive). Also, the viability in test [12] is 47.1% and 90.3%. Further, the nuclear beta-catenin stimulation in test [1] (at 10 µM) is 1.3% (inactive); in test [1] (stimulation, at 2 µM), 0%. In addition, the insulin secretion stimulation in test [2] was 0.75% (inactive). Further, the viability decrease in test [3] is 6.6% (inactive). For the same compound, in test [4], the tube area decrease is -9.9% (inactive). Further, the GLP1 secretion stimulation in test [5] is 1.8% (inactive). Also, in [6], the inhibition of viability is 13.5% (inactive). In addition, the viability decrease (inhibition) was 4.9% (inactive) in [7] and -4.2% (inactive) in [8]. The result in test [13] and in [16] was inactive. Also, the fold change in test [10] (setting [18]) was 0.92 (inactive); in [10] (setting [19]), 1.06. In addition, the cell count was found to be 9190 in [10] (setting [20]) and 9990 in test [10] (setting [21]). Also, the z-score is 0.267 (inactive) in test [17] (setting [22]) and -0.214 in [17] (setting [23]).
